KB-3-1 tox = kills parental KB-3-1 adenocarcinoma cells | 1.4% of 400,000 active | Potency, µM (highest dose often 46.1 µM), hits mostly cytotoxic | KB-3-1 viability, CellTiter-Glo ATP luminescence, 72 h; further: on the % scale 0 is the no-effect control and ±100 the full control effect; nearly all actives have a fitted effect of over 60% in size
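72 h, 37 °C compound treatment of KB-3-1 parental cells; CellTiter-Glo added, 10 min, luminescence read. Data corrected against DMSO-only plates and normalized before curve fitting.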
12-LOX inh = blocks human arachidonate 12S-lipoxygenase | purified 12hLO, xylenol orange hydroperoxide absorbance | Potency, µM (doses to about 108 µM), without a hit: at the highest dose activity change, negative = inhibition, most hits filed as inhibitors | 1.1% of 580,000 active | AID 1671190; further: on the % scale 0 is the no-effect control and ±100 the full control effect
Target sequence (P18054 whole entry, looked up): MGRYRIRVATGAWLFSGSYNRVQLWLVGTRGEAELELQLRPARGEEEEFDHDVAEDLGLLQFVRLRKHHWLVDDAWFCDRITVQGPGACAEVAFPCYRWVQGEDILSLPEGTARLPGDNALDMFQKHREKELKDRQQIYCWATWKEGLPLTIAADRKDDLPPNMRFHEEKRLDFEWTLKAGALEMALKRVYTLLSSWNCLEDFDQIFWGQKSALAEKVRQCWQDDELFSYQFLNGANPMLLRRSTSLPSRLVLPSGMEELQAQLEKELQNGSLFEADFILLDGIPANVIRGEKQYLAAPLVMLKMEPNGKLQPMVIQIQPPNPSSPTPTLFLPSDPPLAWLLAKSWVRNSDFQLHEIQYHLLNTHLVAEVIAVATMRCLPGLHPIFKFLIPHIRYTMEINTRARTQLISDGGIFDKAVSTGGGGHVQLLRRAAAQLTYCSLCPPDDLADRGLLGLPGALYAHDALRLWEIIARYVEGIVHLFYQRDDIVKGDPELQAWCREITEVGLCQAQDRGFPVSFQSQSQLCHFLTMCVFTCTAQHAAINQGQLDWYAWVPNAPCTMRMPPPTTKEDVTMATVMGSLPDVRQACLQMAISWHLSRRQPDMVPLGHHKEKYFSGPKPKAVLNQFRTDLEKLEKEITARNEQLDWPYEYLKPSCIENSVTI
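Hydroperoxide product was detected by ferrous iron/xylenol orange as the 573 to 405 nm absorbance ratio. Arachidonic acid at 40 uM (final) was turned over for 30 min at room temperature by 150 nM human 12hLO, pH 7.0 Hepes buffer, after 15 min compound preincubation.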
SW480 rerep = inducers of DNA re-replication in SW480 colon cancer cells; SW480 DNA re-replication, Hoechst DNA content imaging, 48 h; Potency, µM (doses to about 46.1 µM), for the others: top-dose re-replication activation, actives largely listed as activators; 1.8% of 340,000 active; AID 624297; further: % of control where 0% means no effect; nearly all actives have a fitted effect of over 55% in size
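Treated cells incubate 48 hr (37 C, 5% CO2), are stained 40 min with Hoechst, and nuclear fluorescence is enumerated; a rise in nuclei with high DNA signal marks re-replication.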
MCF10A rereplic = DNA re-replication induction in MCF 10a cells; MCF 10A DNA re-replication, Hoechst nuclear intensity, 48 h; Potency, µM (titrated, usually from 46.1 µM), without a hit: at the highest dose activity, positive = re-replication, most hits filed as activators; 2.9% of 350,000 active; further: % of control where 0% means no effect; nearly all actives have a fitted effect of over 50% in size
PINK1 modulator = changes PINK1 expression; PINK1 immunofluorescence, high-content cytometry, 24 h; Potency, µM (highest dose often 76.6 µM), without a hit: top-dose activation (PINK1 increase), most hits filed as activators; 0.2% of 410,000 active; AID 624263; active means well fitted activation curve with a large enough effect; inconclusive means small, poorly fitted or top-dose-only effect; cell line not stated here; further: % of control where 0% means no effect; nearly all actives have a fitted effect of over 65% in size
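Decision-based qHTS: stable cells, 24 h exposure to five compound concentrations, CCCP as control. Fixed cells stained for PINK1 plus nuclear, mitochondrial and cell markers, cytometer read.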
KB-V1 MDR tox = kills drug-selected multidrug resistant KB-V1 cells. KB-V1 MDR cells viability, CellTiter-Glo, 72 h. Potency, µM (titrated, usually from 46.1 µM), usual class: cytotoxic. 3.4% of 400,000 active. AID 1347076; further: on the % scale 0 is the no-effect control and ±100 the full control effect; nearly all actives have a fitted effect of over 60% in size
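Following 72 h at 37 degrees C with compound, KB-V1 cell viability was read by CellTiter-Glo luminescence, medium being phenol-red-free DMEM plus 10% FBS; concentration-response parameters came from normalized, curve-fitted qHTS data.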
Numbers without * were called inactive; i = inactive; ? = inconclusive; . = not tested or not shown; ! = not active in a repeat; [ ] = remark or other dose. Only some compounds are listed: those with a hit (about 5.8% of all), similar ones and a draw of the others. Unless noted, the call rests on the fitted dose curve; in most records, active means well fitted curve in the direction sought with a large enough effect; inconclusive means small, poorly fitted or top-dose-only effect, or another doubt; inactive means no such curve, though single readings can be large; an effect the other way counts as inactive or inconclusive. Potency means the concentration at half of the fitted maximal effect.

SMILES | KB-3-1 tox | 12-LOX inh | SW480 rerep | MCF10A rereplic | PINK1 modulator | KB-V1 MDR tox
Cc1ccc(CN(C)CC(=O)NC(C)c2ccccc2C)o1 (centres undefined) | . | -58% | . | . | . | .
COC(=O)[C@@]12C[C@@H](CC(=O)NCc3cccc4ccccc34)C(=O)N(Cc3ccccc3)C1=CCC(C)(C)C2 | ? | 1% | . | . | . | 21µM*
C=CCn1c(SCc2nc3ccccc3[nH]2)nnc1-c1cccc(OC)c1 | i | 25% | -14% | 8% | -2%[38.3 µM] | 3.7µM*
CC(=O)Nc1ccc(S(=O)(=O)N[C@H]2CO[C@H]3[C@@H]2OC[C@@H]3n2nnnc2-c2ccc3c(c2)OCO3)cc1 | . | 36% | . | . | . | .
O=C(C1COc2ccccc2O1)N1CCN(Cc2cc(=O)oc3cc(O)ccc23)CC1 (centres undefined) | . | 0% | . | . | . | .
COc1ccccc1-c1ccc(/C=C2\C=CC(=O)O2)o1 | i | ? | ? | 21µM* | 0% | i
N#Cc1cn(-c2ccccc2)nc1-c1ccc2c(c1)OCCO2 | i | ? | -3% | 10µM* | 12% | i
CN1C(=CC=C2C=C(I)C(=O)C(I)=C2)C(C)(C)c2ccccc21 | ? | . | -5% | 10% | 5% | i
CCCNS(=O)(=O)c1ccc(CCC(=O)N2CCOCC2)cc1 | i | 0% | 1% | 0% | -2% | i
Cc1ccc2nc(-c3cccc(Br)c3)cc(C(=O)NCC3CCCO3)c2c1 (centres undefined) | i | -7% | 21% | 26µM* | 3% | i
CN(C)c1ccc(/C=C/c2ccnc3ccc4ccccc4c23)cc1 | 1.6µM* | . | . | . | . | i
COc1cc(C(=O)Nc2nc(-c3cccs3)cs2)cc(OC)c1OC | i | -27% | -8% | ? | . | i
O=C1CN(CC(=O)Nc2cc(Cl)cc(Cl)c2)CCN1 | . | 1% | . | . | . | .
CCc1ccc(-c2cc(C)no2)cc1S(=O)(=O)N1CCN(c2ccccn2)CC1 | ? | -6% | -3% | 11% | 2% | ?
O=C(O)CCC(=O)NC(Cc1c[nH]c2ccccc12)C(=O)O (centres undefined) | . | -93% | . | . | . | .
CCCC(=O)NNc1c2ccccc2nc2ccccc12 | i | 2% | -9% | -9% | 2% | 16µM*
Cc1cccc(CC(CC(=O)O)C(=O)O)c1 (centres undefined) | . | -4% | . | . | . | .
O=C(COc1cccc(NC(=O)c2cccs2)c1)c1ccc(F)cc1 | i | 3% | 0% | ? | -1% | 7.3µM*
COc1ccc(CCN(C)Cc2c(O)ccc3cc(Br)ccc23)cc1OC | i | 18µM* | 17% | ? | 1% | i
Cc1ccc(C)c(N2CCN(C(=O)CCS(=O)(=O)c3ccc4c(c3)oc(=O)n4C)CC2)c1 | ? | -13% | 12% | 1% | 0% | 6.5µM*!
Cc1cccc(NC(=O)c2cc(-c3ccc(C)o3)nc3ccccc23)c1 | . | 10µM* | . | . | . | .
CCn1c(=O)cc(SCC(=O)NCc2ccco2)c2ccccc21 | 26µM* | 12% | 21µM* | 3.7µM* | 14%[38.3 µM] | ?
COC(=O)c1cn(C(=O)c2ccc(C)cc2)c2ccccc12 | i | ? | 7.3µM* | 4% | 12% | i
O=C(CN(c1ccc(Cl)cc1)S(=O)(=O)c1ccc(Cl)c([N+](=O)[O-])c1)NCCc1ccccc1 | i | 12% | -15% | 3.7µM* | 1% | i
CCCN(C)c1nccnc1OC1CCN(C(=O)c2ccoc2)C1 (centres undefined) | . | 45% | . | . | . | .
SMILES | KB-3-1 tox | 12-LOX inh | SW480 rerep | MCF10A rereplic | PINK1 modulator | KB-V1 MDR tox
CCCCCCCCOc1ccc(OC(=O)c2ccncc2)cc1 | . | 20% | . | . | . | .
CCOc1ccc(NC(=O)c2cccc(OC(=S)N3CCOCC3)c2)cc1 | i | 0% | 1% | 11% | 4% | ?
CCN1CCN(C2=C(NS(=O)(=O)c3ccccc3)C(=O)c3ccccc3C2=O)CC1 | ? | 28% | 18µM* | ? | 1% | ?
COc1cccc(NC(=O)CN(C)C(C)C(=O)Nc2cc(Cl)ccc2OC)c1 (centres undefined) | . | -6% | . | . | . | .
c1ccc(-c2nnn(Cc3ncc(-c4ccccc4)o3)n2)cc1 | . | 21% | . | . | . | .
O=C1NCCCCCCN(C(=O)Cc2ccccc2)[C@H]2C[C@H](c3nc(Cc4ccccc4)no3)C[C@@H]12 | . | 15% | . | . | . | .
COc1ccc(-c2c3c(nc4sc(C(=O)Nc5cc(C)on5)c(N)c24)CCC3)cc1 | i | 25% | 18µM* | 1.5µM* | . | i
Cc1ccsc1/C=N/N=C(c1ccccc1)c1ccccc1 | . | 6% | . | . | . | .
CCOc1ccc2[nH]c(C(=O)N/N=C/c3ccc(OC)cc3)cc2c1 | 1.5µM* | 0% | 1.2µM* | ? | 24% | ?
O=C(CSc1nnnn1-c1cccc(F)c1)NC1CCCCC1 | i | 3% | -7% | -3% | 4% | 18µM*
CS(=O)(=O)Nc1ccc(/C=C/C(=O)O)cc1 | . | -2% | . | . | . | .
Nc1nc2c(s1)C(c1cccc(F)c1F)CC(=O)N2 (centres undefined) | . | 16µM* | . | . | . | .
COc1cc(/C=N/Nc2ccccn2)cc(OC)c1O | i | ? | 19% | -17% | 0% | i
OC[C@H]1O[C@@H](n2cnc3c(NCc4ccco4)ncnc32)[C@H](O)[C@@H]1O | 16µM* | -9% | ? | ? | 1% | i
CCN(CC)c1ccc(CNC(=O)c2scnc2C)cn1 | . | -3% | . | . | . | .
CCc1nn(-c2ccccc2)c2c1CN(C(=O)NCC(=O)OC)C(c1ccc(F)cc1)c1cccn1-2 (centres undefined) | . | -19% | . | . | . | .
CCCCC(=O)NC1CCN(c2cn[nH]c(=O)c2)CC1 | . | 12% | . | . | . | .
Cc1ccc(N2CCN(c3cnn(-c4nc5ccccc5s4)c(=O)c3Cl)CC2C)cc1 (centres undefined) | . | -14% | . | . | . | .
Cc1ccc(C)c(NC(=O)CSc2nnc([C@@H]3CCCN3C(=O)OC(C)(C)C)o2)c1 | i | 23% | 0% | -3% | -1% | i
CN(C)c1ncnc2c1C(c1ccccc1)C(C)(C)O2 (centres undefined) | i | ? | -1% | 3% | -6% | 18µM*
CCc1nc(NCCN2CCOCC2)c2oc3ccccc3c2n1 | i | 14µM* | -5% | -1% | -1% | i
COC(=O)c1ccc(NS(=O)(=O)c2ccc3[nH]c4c(c3c2)CCCCC4)cc1 | ? | ? | . | . | 5% | 23µM*
Cc1ccc(OCn2ccc(C(=O)N3CCN(Cc4ccccc4F)CC3)n2)c(C)c1 | . | -3% | . | . | . | .
Cc1cn2nc(C(=O)NC3CCc4ccccc43)cc2c(N2CCCC2)n1 (centres undefined) | . | 20% | . | . | . | .
